Values joined by “and” are separate entries in the source; they are usually repeats but may differ in a detail not shown here. Equal values may be shown once. Active and inactive are the calls of the source.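 How the source made its calls, unless noted: active means compounds whose cell count with miR-34 switched on is under 0.7 times the count with it off; inactive means the rest.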
How the values were obtained:
[1] = test system: Aerobactin synthetase IucA (Klebsiella pneumoniae); test: inhibition of K. pneumoniae IucA enzyme – biochemical, Tocris library, absorbance (AID 1345561; call rule not given here;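 further: 100% = enzyme without compound and 0% = no enzyme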); conditions: purified IucA enzyme assay, absorbance (OD) read-out; stronger effect = lower value;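 tested at 8 µM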
[2] = viability loss with induced miR-34 in A549 – imaging, A549 dox-inducible miR-34, nuclei and caspase counts, primary screen (AID 1347080); conditions: A549 miR-34 inducible, Hoechst nuclei count, 48 h
[3] = galactose survival enhancers in mitochondrial complex I cybrids – cell-based, galactose medium, ATP luminescence, primary screen (AID 1645843;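 active means z-score of at least 1.8 in each of two replicates, scored against plate mean and spread of sample wells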;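 further: positive z means more ATP and so rescue of galactose-driven cybrid death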); conditions: complex I mutant cybrid cells, 72 h, stronger effect = higher value
[4] = stronger effect = lower value, cell number ratio, induced over uninduced
[5] = measured here: relative caspase fold change +Dox/-Dox
[6] = measured here: total cells with miR-34 induction, stronger effect = lower value
[7] = measured here: total cells without miR-34 induction

| Structure (SMILES) | remaining activity [1] | fold change [2, 4] | fold change [2, 5] | cell count [2, 6] | cell count [2, 7] | z-score [3] |
| --- | --- | --- | --- | --- | --- | --- |
| O=C(c1ccc(F)cc1)C1CCN(CCCCc2ccccc2)CC1 | 113% (inactive) | 0.877 (inactive) | 1.29 | 8620 | 9830 | -0.88 (inactive) |
| c1cc2c3c(c1)c1c(n3CCNC2)CCCC1 | 120% (inactive) | 0.921 (inactive) | 1.32 | 7680 | 8340 | -0.505 (inactive) |
| c1cc2c(cc1C1CCCCC1)c1c3n2CCNC3CCC1 (stereo not drawn) | 102% (inactive) | 1.06 (inactive) | 1.07 | 430 | 406 | -1.23 (inactive) |
| C[C@@H]1CC2C3CCC4=CC(=O)C=CC4(C)C3(F)[C@@H](O)CC2(C)C1(O)C(=O)CO (stereo partly drawn) | 110% (inactive) | 0.804 (inactive) | 0.753 | 7230 | 8990 | 0.725 (inactive) |
| C1CC[C@H]2[N]=[Pt]=[N][C@@H]2C1.O=C(O)C(=O)O | 86.1% (inactive) | 0.928 (inactive) | 1.09 | 4040 | 4350 | 3.04 (active) |
| Cc1nnc(-c2ccc3occ(-c4ccc(S(C)=O)cc4)c3c2)o1 (stereo not drawn) | 113% (inactive) | 0.855 (inactive) | 1.35 | 4510 | 5270 | -0.44 (inactive) |
| NC(C(=O)O)c1cc(O)cc(O)c1 (stereo not drawn) | 101% (inactive) | 0.987 (inactive) | 0.844 | 9310 | 9430 | -0.435 (inactive) |
| O=C(/C=C/c1ccccc1)NC(NC(=S)Nc1ccc(Cl)cc1)C(Cl)(Cl)Cl (stereo not drawn) | 118% (inactive) | 0.939 (inactive) | 1.5 | 2530 | 2700 | -0.74 (inactive) |
| Clc1ccc(CCCOCCCN2CCCCC2)cc1 | 105% (inactive) | 0.895 (inactive) | 1.39 | 7600 | 8480 | -0.64 (inactive) |
| CCCC[P+](CCCC)(CCCC)Cc1ccc(NC(=O)[C@@H](Cc2ccc3ccccc3c2)NC(=NC2CCCCC2)NC2CCCCC2)cc1 | 117% (inactive) | 1.01 (inactive) | 1.13 | 2940 | 2900 | -0.83 (inactive) |
| Cc1c[nH]c(=O)n(CCCN2CCN(c3ccccc3OCC(F)(F)F)CC2)c1=O | 126% (inactive) | 0.952 (inactive) | 0.729 | 10000 | 10500 | -0.38 (inactive) |
| O=C1C(c2ccccn2)=[N+]([O-])c2ccccc21 | 123% (inactive) | 0.941 (inactive) | 0.616 | 8260 | 8780 | -0.62 (inactive) |
| CNC(=O)[C@@H](Cc1ccccc1)N(C)C(=O)[C@@H](Cc1ccc2ccccc2c1)N(C)C(=O)/C=C/CC(C)(C)N | 99.8% (inactive) | 1 (inactive) | 0.957 | 9200 | 9170 | -0.39 (inactive) |
| CNC(=O)Oc1ccc2c(c1)C1(C)CCN(C)C1N2C (stereo not drawn) | 128% (inactive) | 0.943 (inactive) | 1.32 | 9440 | 10000 | -1 (inactive) |
| OC[C@H]1NC[C@@H](O)[C@@H](O)[C@@H]1O | 123% (inactive) | 0.958 (inactive) and 0.973 (inactive) | 0.787 and 0.709 | 4950 and 9630 | 5160 and 9890 | -0.17 (inactive) |
| O=C(NCCCN1CCC2(CC1)OCc1ccccc12)[C@H]1CCCN1Cc1ccccc1 | 123% (inactive) | 0.953 (inactive) | 1.86 | 7790 | 8180 | -0.88 (inactive) |
| CC(C)n1nnc2cc(C(=O)O)ccc21 | 115% (inactive) | 0.911 (inactive) | 1.97 | 7770 | 8530 | 0.275 (inactive) |
| CCOC(=O)NC[C@H](Cc1ccc(OCCc2nc(-c3ccccc3)oc2C)cc1)N/C(C)=C\C(=O)c1ccc(C(F)(F)F)cc1 | 105% (inactive) | 1.05 (inactive) | 1.05 | 5130 | 4910 | -0.305 (inactive) |
| Cc1cc(C)cc(C(=O)N(C)[C@H](Cc2ccc(-c3ccccc3)cc2)C(=O)N[C@@H](Cc2c[nH]c3ccccc23)C(=O)O)c1 | 125% (inactive) | 0.884 (inactive) | 0.967 | 8970 | 10100 | 7.92 (active) |
| CC1(C)CCC(C)(C)c2cc(C3(c4ccc(C(=O)O)cc4)OCCO3)ccc21 | 106% (inactive) | 0.895 (inactive) | 2.19 | 8580 | 9580 | 0.95 (inactive) |
| CN1CCN(CCc2ccc(Cl)c(Cl)c2)CC1 | 124% (inactive) | 1.04 (inactive) | 1.01 | 7800 | 7520 | -0.73 (inactive) |
| Cc1cc(C)c(S(=O)(=O)Nc2cccc(C(F)(F)F)c2)c(C)c1 | 107% (inactive) | 0.995 (inactive) | 0.922 | 5690 | 5720 | -0.605 (inactive) |
| N[C@H](C(=O)O)c1ccc(O)c(C(=O)O)c1 | 98.7% (inactive) | 0.912 (inactive) | 0.711 | 8900 | 9760 | -0.325 (inactive) |
